Data published in PubChem BioAssay AID2315 (National Center for Advancing Translational Sciences (NCATS), 2010).
About 27,000 (9.3%) of roughly 290,000 compounds were called active. The full list was thinned out, with actives kept by preference. A number with no mark means an inactive call. No stated cut-off is given here; in the data, active means inhibition mostly above about 28% (no sharp cut-off); inactive means mostly below about 43%.

Experiment: A qHTS for Small Molecule Inhibitors of Shiga Toxin; further: 0% is about no effect
Details: Vero cells, Shiga toxin protein synthesis inhibition reporter; at 38.7 µM, hits give high values

Compound | inhibition
COc1ccc(NC(=O)NNC(=O)COc2cc(C)c(Cl)c(C)c2)c(OC)c1 | -7.12%
COc1ccc(C)cc1-n1nnnc1SCC(=O)c1cc(C)n(Cc2ccco2)c1C | -3.11%
Cc1cc(NC(=O)Nc2c[nH]c(=O)[nH]c2=O)ccc1Br | -3.83%
COc1ccc(-c2csc(Nc3ccc(O)cc3)n2)cc1 | 92.3% (active)
CCOC(=O)C1(CCOc2ccccc2)CCN(Cc2cc(OC)c(O)cc2Cl)CC1 | 21.9%
COC(=O)CN1C(=O)[C@H]2[C@@H](C3CC3)N3C(=O)CN(Cc4ccc(-c5ccccc5)cc4)C(=O)[C@@]3(Cc3ccccc3)[C@H]2C1=O | 9.74%
O=C(Nc1cccc(Cl)c1)C1CCCN(c2cnccn2)C1 (stereo not drawn) | -10.4%
COc1ccc(-c2nnc3ccc(SCc4ccccc4)nn23)cc1 | 9.35%
CCOC(=O)C1(CCc2ccccc2)CCN(Cc2ccco2)CC1 | -2.54%
S=C(NCCC1=CCCCC1)Nc1ccccc1 | 72.2% (active)
C=CCN(CC=C)S(=O)(=O)c1ccc(C(=O)Nc2sc3c(c2C(N)=O)CCCCC3)cc1 | -0.928%
Cc1ccc(C)c(S(=O)(=O)Nc2cc(C)on2)c1 | -4.53%
COc1ccc(/C=C2\SC(=S)N(CCC(=O)Nc3ccccn3)C2=O)cc1OC | -13.3%
CCOC(=O)Cn1c(=O)n(Cc2ccc(OC)cc2)c(=O)c2cccnc21 | -6.29%
CCc1c(C)nc(SCC(=O)NC2CCCC2)[nH]c1=O | -6.89%
COc1cc(OC)cc(C(=O)Nc2ccc(-c3nc4ccccc4o3)c(O)c2)c1 | 35.4%
COc1ccc(OCc2ccc(-c3nc4ccccc4c(=O)n3N)o2)cc1 | 129% (active)
COc1cccc(-c2cc(C(=O)N3CCN(c4ccccc4OC)CC3)no2)c1 | -4.9%
COc1ccc(N/N=C2/CCCCC2=O)cc1 | 34.6%
CC(C)CC(=O)c1c[nH]c(C(=O)NCc2ccccc2)c1 | -10%
CCCS(=O)(=O)N1CCN=C1SCc1cccc(F)c1 | -4.79%
Clc1ccc(-c2cc(-c3ccccn3)on2)c(Cl)c1 | 48.1%
Nc1nc(SCC(=O)NCCN2CCOCC2)nc2sc3c(c12)CCC3 | 7.28%

Compound | inhibition
Cc1ccc(NC(=O)c2ccn(C(=O)Nc3ccccc3)n2)c(C)c1 | 92.2% (active)
CCOC(=O)CSc1nc2ccc(C)cc2[nH]1 | 46.5%
Cn1cc(C(=O)NCc2ccccc2F)cn1 | 14.6%
CCOC(=O)c1c(NC(=O)c2ccc(N3CCOCC3)c([N+](=O)[O-])c2)sc(C)c1C | 9.37%
CC(C)C(=O)NCC(c1cccs1)S(=O)(=O)c1ccc(F)cc1 (stereo not drawn) | 2.44%
C=C(C)COc1ccc(-c2ncncc2-c2ccc(OC)cc2)c(O)c1 | -1.7%
O=C(CCc1c[nH]c2ccccc12)NCCOc1ccccc1 | 44.8%
COc1ccc(CCNC(=O)c2cc(-c3ccc4c(c3)OCO4)on2)cc1OC | -10.3%
O=C(c1ccco1)N1CCN(C(=O)c2cc(-c3ccccc3F)no2)CC1 | 66.3% (active)
CCOc1ccccc1N1CCN(C(=O)c2ccc3[nH]c(C)c(C)c3c2)CC1 | -2.3%
Cn1c(SCc2nc3ccccc3s2)nnc1-c1ccc2c(c1)OCO2 | 59% (active)
O=S(=O)(c1cccc(S(=O)(=O)N2CCC(n3nnc4ccccc43)CC2)c1)N1CCCCC1 | -25.2%
COc1cccc(NC(=O)c2ccc(Cn3cc([N+](=O)[O-])cn3)o2)c1 | 12.9%
Cc1ccc(CNC(=O)C(=O)c2cn(CC(=O)N3CCOCC3)c3ccccc23)cc1 | 79.4% (active)
Cc1nc(Nc2ccccc2F)c2nnn(Cc3ccccc3Cl)c2n1 | -8.68%
Cc1cc(C)nc(NC(=O)/C=C/c2ccc(Cl)cc2)n1 | 41.9%
CCc1ccc(N(CC(=O)NCc2cccnc2)S(=O)(=O)c2ccccc2)cc1 | 9.02%
S=c1[nH]nc(-c2cccnc2)n1/N=C/C(Cl)=C\c1ccccc1 | 48.2%
O=C(Cn1c(-c2cncs2)nc2ccccc21)NC1CCCC1 | -2.75%
Cc1c(NC(=O)CCCOc2ccccc2)cccc1[N+](=O)[O-] | 10.4%
CN(C)/C=C(/C(=O)c1ccc(F)cc1)S(=O)(=O)c1ccc(F)cc1 | 58.3%
COc1ccccc1CCNC(=O)c1cnccn1 | 10.7%
Cc1ccc(C2Nc3cccc4cccc(c34)N2)cc1 | -10.1%

Compound | inhibition
COc1cc([N+](=O)[O-])cc([N+](=O)[O-])c1NC(=O)N1CCOCC1 | -11.6%
Cc1cc(C)nc(S/C=C/C(=O)c2ccccc2)n1 | 159% (active)
O=C1CCCC(O)=C1N=Nc1ccc2ncsc2c1 | 87.8% (active)
COc1ccc(N(CC(=O)N2CCOCC2)S(=O)(=O)c2ccccc2)cc1Cl | -9.7%
O=C(Cc1cccc2ccccc12)NNC(=O)Nc1ccc(Cl)cc1 | 62.1%
Cc1nonc1NC(=O)c1oc2ccccc2c1C | 85.7% (active)
CCc1ccc(NC(=O)Nc2ccncc2)cc1 | 58.2% (active)
COc1ccc(C2=Nn3c(nnc3-c3ccccc3O)SC2)cc1 | 42.8% (active)
COc1cccc(CNC(=O)c2cccnc2Sc2ccc(Cl)cc2)c1 | -40.4%
CCOC(=O)c1ccccc1NC(=O)COC(=O)CCC(=O)N1CCOCC1 | -9.24%
CCOC(=O)/C(C#N)=C/c1ccc(N2CCCCC2)cc1 | 111% (active)
Cc1ccc(C(=O)N2CCCCCC2)cc1Br | 20.5%
COc1ccc(OC)c(CNC(=O)c2cc(=O)[nH]c3ccc(S(=O)(=O)N4CCCC4)cc23)c1 | -3.87%
O=C(N/N=C/c1cccc(OCc2ccccc2)c1)c1ccc(Br)o1 | 46.8% (active)
COc1ccc(NC(=O)C2CCC(CNS(=O)(=O)c3csc(C(N)=O)c3)CC2)cc1OC (stereo not drawn) | -12.8%
Cc1cc(C(=O)COC(=O)c2cccs2)c(C)n1-c1c(C)n(C)n(-c2ccccc2)c1=O | 14.6%
CCCC(=O)Nc1nc2ccc(NC(=O)c3cccnc3)cc2s1 | 89.7%
O=C(NCc1ccccc1Cl)c1csc2c1CCCCC2 | 11.2%
CCc1ccccc1S(=O)(=O)Cc1ccc(C(=O)NCCc2ccccc2)o1 | 6.5%
Cc1c(CC(=O)NCCCCCC(=O)O)c(=O)oc2cc3occ(-c4ccccc4)c3cc12 | -4.34%
Cc1nc(CN(C)C(=O)CC2C(=O)NCCN2Cc2ccc(F)cc2)cs1 (stereo not drawn) | -21.9%
CCOc1ccc(-n2c(SCC(=O)Nc3cc(C(=O)O)ccc3Cl)nc3ccccc3c2=O)cc1 | 3.55%
